# From ChEMBL document CHEMBL3988442, “University of Dundee, Small-Polar-MMV Screening Library” (2021)
# For some of these results: Entries with a potency or affinity are not part of this list.
# Legend:
# [1] = biological target: T1, Methionyl-tRNA synthetase, putative (Leishmania donovani (strain BPK282A1)) (UniProt E9BF75); assay: Leishmania donovani Methionine tRNA synthetase (LdMetRS):v7. Dose response assay; type: functional; parameters: conc 80 nM, time 150 minutes
# T1 sequence (whole entry): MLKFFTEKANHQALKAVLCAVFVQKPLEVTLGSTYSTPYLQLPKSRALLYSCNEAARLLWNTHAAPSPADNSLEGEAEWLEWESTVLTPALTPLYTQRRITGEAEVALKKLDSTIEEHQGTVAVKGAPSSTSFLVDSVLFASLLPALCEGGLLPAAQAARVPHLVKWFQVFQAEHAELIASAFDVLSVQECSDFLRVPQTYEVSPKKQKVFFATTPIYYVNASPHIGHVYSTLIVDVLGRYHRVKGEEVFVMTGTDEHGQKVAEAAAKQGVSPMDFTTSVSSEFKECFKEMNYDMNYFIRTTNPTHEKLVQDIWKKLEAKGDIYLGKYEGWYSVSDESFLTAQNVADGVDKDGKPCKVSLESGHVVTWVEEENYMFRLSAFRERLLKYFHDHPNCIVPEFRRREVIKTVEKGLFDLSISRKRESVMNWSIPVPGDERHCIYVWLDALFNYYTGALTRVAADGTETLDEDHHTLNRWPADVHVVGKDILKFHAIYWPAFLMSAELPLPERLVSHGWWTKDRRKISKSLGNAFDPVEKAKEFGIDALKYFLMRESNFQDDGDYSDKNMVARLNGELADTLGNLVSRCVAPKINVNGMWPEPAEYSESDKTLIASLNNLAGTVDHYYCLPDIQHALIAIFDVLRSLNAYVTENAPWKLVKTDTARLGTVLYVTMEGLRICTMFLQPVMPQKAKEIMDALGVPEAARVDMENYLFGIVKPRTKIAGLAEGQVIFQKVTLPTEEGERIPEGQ
# [2] = biological target: Protein translocase subunit SecA (Escherichia coli (strain K12)) (UniProt P10408); assay: Assay to Identify E. coli SecA ATPase Inhibitors; type: functional; parameters: scale not given: direction of the effect not stated beside the values; conditions: 30 µM
# [3] = biological target: T2, Ubiquitin-activating enzyme e1, putative (Leishmania donovani (strain BPK282A1)) (UniProt E9BSI1); assay: Leishmania donovani Ubiquitin Activating Enzyme (LdE1); type: functional; parameters: scale not given: direction of the effect not stated beside the values; conditions: 30 µM
# T2 sequence (whole entry): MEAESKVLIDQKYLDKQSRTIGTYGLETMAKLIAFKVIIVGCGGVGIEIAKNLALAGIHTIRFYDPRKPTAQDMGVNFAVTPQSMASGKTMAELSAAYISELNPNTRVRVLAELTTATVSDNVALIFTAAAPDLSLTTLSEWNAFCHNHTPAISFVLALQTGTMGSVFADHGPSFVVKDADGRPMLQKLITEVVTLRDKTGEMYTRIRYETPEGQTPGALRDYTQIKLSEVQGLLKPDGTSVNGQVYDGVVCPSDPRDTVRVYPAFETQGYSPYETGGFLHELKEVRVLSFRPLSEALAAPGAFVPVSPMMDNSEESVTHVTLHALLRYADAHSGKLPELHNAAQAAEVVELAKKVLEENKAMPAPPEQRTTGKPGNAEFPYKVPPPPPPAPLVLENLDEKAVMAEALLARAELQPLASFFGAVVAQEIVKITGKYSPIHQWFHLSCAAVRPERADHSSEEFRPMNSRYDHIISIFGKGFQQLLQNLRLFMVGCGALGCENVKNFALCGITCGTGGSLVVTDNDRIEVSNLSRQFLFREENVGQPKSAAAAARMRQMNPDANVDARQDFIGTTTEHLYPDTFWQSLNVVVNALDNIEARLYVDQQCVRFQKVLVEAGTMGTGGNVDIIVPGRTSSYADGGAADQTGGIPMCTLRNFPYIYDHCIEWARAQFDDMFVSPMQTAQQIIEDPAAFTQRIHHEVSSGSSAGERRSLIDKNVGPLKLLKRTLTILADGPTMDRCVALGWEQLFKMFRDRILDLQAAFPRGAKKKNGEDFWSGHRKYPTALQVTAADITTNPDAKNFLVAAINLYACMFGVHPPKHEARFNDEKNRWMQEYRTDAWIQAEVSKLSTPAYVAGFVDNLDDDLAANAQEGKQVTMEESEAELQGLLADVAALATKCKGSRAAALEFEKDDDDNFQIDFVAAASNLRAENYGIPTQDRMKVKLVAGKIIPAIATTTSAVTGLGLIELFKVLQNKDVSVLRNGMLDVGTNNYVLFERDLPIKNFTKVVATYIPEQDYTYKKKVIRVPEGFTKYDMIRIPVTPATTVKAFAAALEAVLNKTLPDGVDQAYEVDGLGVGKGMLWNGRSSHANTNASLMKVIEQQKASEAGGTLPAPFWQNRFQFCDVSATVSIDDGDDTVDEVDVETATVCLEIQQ
# [4] = biological target: Sialic acid-binding Ig-like lectin 9 (Homo sapiens) (UniProt Q9Y336); assay: Hs-Siglec9 ALPHAscreen SOP 20170721; parameters: scale not given: direction of the effect not stated beside the values; conditions: 10 µM
# Trypanosoma cruzi = assay: Trypanosoma cruzi phosphomannomutase and mannose-1-phosphate guanylyltransferase assay; type: functional; parameters: scale not given: direction of the effect not stated beside the values; conditions: 10 µM
# [5] = biological target: T3, Arginase-2, mitochondrial (Homo sapiens) (UniProt P78540); assay: in vitro enzyme assay to detect the production of urea directly proportional to the activity of Arginase II; type: functional; parameters: scale not given: in the data most compounds retested in dose-response had high values; conditions: 33.3 µM
# T3 sequence (whole entry): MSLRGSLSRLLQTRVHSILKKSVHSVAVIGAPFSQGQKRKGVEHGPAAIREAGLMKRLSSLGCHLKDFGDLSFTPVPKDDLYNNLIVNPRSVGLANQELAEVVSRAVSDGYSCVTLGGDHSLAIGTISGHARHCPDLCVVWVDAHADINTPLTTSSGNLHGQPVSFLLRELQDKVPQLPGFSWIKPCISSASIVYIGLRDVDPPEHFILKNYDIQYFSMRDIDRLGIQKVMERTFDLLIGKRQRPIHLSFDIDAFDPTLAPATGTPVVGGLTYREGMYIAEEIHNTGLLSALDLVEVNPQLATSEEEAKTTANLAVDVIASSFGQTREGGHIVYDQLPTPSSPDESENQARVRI
# [6] = biological target: T4, Proteasome subunit beta (Trypanosoma cruzi) (UniProt O96673); assay: Trypanosoma cruzi proteasome chymotrypsin-like activity (TcProtChymo) assay.; type: functional; parameters: scale not given: in the data most compounds retested in dose-response had high values; conditions: 9.37 µM
# T4 sequence (whole entry): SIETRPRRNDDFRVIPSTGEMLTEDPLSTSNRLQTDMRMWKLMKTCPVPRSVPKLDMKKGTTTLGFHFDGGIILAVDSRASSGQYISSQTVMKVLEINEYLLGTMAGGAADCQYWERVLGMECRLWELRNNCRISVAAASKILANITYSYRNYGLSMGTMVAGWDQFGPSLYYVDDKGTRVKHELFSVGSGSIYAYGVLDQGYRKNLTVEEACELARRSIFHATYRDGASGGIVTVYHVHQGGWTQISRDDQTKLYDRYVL
# Homo sapiens = species: Homo sapiens; assay: To identify inhibition of the IFN signalling (Jak-Stat) pathway via expression of an eGFP reporter gene under the control of an IFN-stimulated response element (ISRE) containing MxA promoter.; type: functional; parameters: scale not given: direction of the effect not stated beside the values; conditions: 30 µM
# [7] = biological target: T5, Tyrosyl-tRNA synthetase, putative (Trypanosoma cruzi (strain CL Brener)) (UniProt Q4DSP6); assay: Trypanosoma cruzi tyrosyl tRNA synthetase (TcYRS) _High Tyrosine SOP; type: functional; parameters: scale not given: in the data most compounds retested in dose-response had high values; conditions: 30 µM
# T5 sequence (whole entry): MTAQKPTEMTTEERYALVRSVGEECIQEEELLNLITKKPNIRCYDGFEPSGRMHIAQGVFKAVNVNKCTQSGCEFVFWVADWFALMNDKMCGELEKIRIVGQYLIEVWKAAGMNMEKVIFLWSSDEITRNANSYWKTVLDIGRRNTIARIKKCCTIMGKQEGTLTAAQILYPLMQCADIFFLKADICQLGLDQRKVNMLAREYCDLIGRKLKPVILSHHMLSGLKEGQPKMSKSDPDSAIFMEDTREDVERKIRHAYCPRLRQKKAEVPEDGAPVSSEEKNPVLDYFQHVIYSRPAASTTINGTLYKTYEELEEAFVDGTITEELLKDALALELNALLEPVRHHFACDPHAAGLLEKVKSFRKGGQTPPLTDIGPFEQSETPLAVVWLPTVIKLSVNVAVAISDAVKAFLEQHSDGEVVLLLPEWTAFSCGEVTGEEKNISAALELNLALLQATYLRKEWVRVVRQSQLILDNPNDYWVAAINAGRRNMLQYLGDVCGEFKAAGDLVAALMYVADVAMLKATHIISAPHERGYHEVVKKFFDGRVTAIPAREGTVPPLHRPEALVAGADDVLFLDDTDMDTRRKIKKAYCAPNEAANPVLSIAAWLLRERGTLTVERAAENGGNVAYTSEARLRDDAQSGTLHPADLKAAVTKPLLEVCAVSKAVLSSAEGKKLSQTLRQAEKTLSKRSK
# [8] = biological target: T5, Tyrosyl-tRNA synthetase, putative (Trypanosoma cruzi (strain CL Brener)); assay: Trypanosoma cruzi tyrosyl tRNA synthetase (TcYRS) SOP; type: functional; parameters: scale not given: direction of the effect not stated beside the values; conditions: 30 µM
# [9] = biological target: Chromo domain-containing protein 1 (Saccharomyces cerevisiae (strain ATCC 204508 / S288c) (Baker's yeast)) (UniProt P32657); assay: ScCHD-1 Enzyme Inhibition Assay; type: functional; parameters: scale not given: in the data most compounds retested in dose-response had high values; conditions: 30 µM
# Sequence of Chromo domain-containing protein 1 (Saccharomyces cerevisiae (strain ATCC 204508 / S288c) (Baker's yeast)) (P32657 whole entry, the tested form may be a part): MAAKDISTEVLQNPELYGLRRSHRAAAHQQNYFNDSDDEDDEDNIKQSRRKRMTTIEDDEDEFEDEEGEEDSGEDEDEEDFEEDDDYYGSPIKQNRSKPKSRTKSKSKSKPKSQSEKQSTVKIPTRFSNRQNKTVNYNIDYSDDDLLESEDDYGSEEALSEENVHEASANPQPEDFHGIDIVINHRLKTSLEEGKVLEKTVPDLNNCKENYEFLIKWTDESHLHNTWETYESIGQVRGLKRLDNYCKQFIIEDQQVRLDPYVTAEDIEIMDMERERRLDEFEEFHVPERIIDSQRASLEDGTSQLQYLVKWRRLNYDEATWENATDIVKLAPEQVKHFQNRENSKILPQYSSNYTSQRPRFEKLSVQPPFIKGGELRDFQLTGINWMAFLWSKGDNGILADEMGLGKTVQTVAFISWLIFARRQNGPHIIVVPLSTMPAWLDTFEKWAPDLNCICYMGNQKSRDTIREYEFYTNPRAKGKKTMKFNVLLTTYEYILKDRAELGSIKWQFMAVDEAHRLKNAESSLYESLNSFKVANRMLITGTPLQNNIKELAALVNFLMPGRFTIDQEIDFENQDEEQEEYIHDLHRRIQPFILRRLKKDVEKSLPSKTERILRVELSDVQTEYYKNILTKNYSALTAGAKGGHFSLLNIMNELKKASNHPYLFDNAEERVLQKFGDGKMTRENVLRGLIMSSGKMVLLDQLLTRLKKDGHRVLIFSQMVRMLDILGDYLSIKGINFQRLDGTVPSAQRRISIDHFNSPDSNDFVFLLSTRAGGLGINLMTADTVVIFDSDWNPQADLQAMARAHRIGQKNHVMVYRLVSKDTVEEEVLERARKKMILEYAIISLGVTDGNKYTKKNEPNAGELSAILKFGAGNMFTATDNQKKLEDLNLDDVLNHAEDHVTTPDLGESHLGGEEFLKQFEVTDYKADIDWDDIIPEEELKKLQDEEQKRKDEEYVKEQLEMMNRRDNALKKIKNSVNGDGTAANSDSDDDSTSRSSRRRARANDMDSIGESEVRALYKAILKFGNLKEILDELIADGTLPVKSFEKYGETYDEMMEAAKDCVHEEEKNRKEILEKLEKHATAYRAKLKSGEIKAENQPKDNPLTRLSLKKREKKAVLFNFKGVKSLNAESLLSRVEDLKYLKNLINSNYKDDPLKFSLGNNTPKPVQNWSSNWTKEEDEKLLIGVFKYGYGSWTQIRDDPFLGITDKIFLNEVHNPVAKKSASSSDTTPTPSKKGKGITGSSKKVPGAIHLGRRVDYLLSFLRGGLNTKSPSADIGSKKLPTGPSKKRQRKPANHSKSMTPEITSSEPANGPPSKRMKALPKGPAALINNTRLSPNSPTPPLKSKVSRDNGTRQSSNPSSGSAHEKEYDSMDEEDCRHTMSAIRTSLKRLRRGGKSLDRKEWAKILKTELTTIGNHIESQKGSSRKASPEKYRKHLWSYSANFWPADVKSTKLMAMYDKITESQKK
# Sequence of Protein translocase subunit SecA (Escherichia coli (strain K12)) (P10408 whole entry): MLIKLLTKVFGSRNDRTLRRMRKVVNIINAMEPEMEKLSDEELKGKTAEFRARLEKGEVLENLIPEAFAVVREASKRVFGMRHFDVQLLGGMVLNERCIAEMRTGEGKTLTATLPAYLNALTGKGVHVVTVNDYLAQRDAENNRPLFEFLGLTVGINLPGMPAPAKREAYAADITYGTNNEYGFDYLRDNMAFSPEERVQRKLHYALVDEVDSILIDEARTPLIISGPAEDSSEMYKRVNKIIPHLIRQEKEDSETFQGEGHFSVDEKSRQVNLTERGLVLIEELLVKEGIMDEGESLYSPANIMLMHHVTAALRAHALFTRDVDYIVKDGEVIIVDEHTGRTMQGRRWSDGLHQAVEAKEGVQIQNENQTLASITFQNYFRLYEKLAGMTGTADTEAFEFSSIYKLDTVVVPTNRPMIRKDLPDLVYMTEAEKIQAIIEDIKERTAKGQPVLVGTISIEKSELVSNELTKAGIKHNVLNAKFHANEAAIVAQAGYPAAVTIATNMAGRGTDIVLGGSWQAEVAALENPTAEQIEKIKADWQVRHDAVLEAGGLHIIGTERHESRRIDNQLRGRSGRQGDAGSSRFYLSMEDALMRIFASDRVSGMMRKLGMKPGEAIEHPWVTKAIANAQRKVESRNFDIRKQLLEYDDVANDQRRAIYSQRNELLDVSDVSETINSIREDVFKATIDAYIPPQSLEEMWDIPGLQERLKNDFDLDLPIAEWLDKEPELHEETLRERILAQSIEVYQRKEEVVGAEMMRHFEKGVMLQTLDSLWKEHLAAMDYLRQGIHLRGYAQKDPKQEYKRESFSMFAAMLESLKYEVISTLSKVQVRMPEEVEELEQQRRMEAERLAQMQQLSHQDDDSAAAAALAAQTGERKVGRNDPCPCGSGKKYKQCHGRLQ
# Sequence of Sialic acid-binding Ig-like lectin 9 (Homo sapiens) (Q9Y336 whole entry): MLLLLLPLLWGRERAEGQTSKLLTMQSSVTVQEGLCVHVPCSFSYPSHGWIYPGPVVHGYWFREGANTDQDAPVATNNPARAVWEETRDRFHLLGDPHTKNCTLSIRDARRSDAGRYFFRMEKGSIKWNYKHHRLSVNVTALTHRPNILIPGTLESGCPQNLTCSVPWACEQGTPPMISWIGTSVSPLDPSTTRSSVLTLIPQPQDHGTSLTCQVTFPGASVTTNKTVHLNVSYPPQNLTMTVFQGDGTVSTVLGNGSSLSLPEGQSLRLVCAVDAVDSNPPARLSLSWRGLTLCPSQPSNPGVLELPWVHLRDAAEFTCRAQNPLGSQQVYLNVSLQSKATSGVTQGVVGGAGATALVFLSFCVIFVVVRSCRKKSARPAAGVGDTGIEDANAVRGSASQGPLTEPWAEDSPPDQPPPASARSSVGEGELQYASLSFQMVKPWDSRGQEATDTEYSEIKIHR
smiles,measurement,setting,value
CCc1[nH]c2c(CNc3cncc(C(=O)OC)n3)cc(C)cc2c1C,PXC50,[1]; MAX_EFFECT 7.798960139,< 4
same,PXC50,[1]; MAX_EFFECT 45.13888889,< 4
same,PXC50,[1]; MAX_EFFECT 45.63758389,< 4
COc1ccccc1CN1CCC(c2nn(CCN)c3nccnc23)C1 (centres undefined),PXC50,"[1]; BOTTOM 6.910506635, HILLSLOPE 2.152998005, MAX_EFFECT 63.75838926, TOP 91.48778108",4.15
same,PXC50,"[1]; BOTTOM -1.343168311, HILLSLOPE 1.212343279, MAX_EFFECT 59.72222222, TOP 92.89137202",4.23
same,PXC50,"[1]; BOTTOM -1.505582699, HILLSLOPE 1.035538343, MAX_EFFECT 55.28596187, TOP 100.0",4.07
Cn1ncc2c(NCCc3nnn[nH]3)nc(Nc3ccc(F)c(F)c3)nc21,PXC50,"[1]; BOTTOM 6.583334695, HILLSLOPE 0.991501174, MAX_EFFECT 88.67924528, TOP 94.6320251",5.11
same,PXC50,"[1]; BOTTOM -5.664940327, HILLSLOPE 0.831663104, MAX_EFFECT 86.00508906, TOP 96.34066377",5.16
same,PXC50,"[1]; BOTTOM -7.167085921, HILLSLOPE 0.718342131, MAX_EFFECT 85.0877193, TOP 100.1570552",5.14
NC(=O)c1cccnc1Nc1cccc(C(F)(F)F)c1,PXC50,[1]; MAX_EFFECT 7.210626186,< 4
same,PXC50,[1]; MAX_EFFECT 13.42975207,< 4
same,PXC50,[1]; MAX_EFFECT 16.74008811,< 4
CC(C)c1nc2c(n1C)CCN(Cc1nc(-c3cccnc3)no1)C2,PXC50,"[1]; BOTTOM 2.671185226, HILLSLOPE 0.615272847, MAX_EFFECT 58.33333333, TOP 100.0",4.04
same,PXC50,[1]; MAX_EFFECT 45.45454545,< 4
same,PXC50,[1]; MAX_EFFECT 45.58058925,< 4
same,PXC50,[1]; MAX_EFFECT 47.65100671,< 4
same,PXC50,[1]; MAX_EFFECT 48.17658349,< 4
CC(=O)N1CCN(c2ccc3ccc(C(=O)NC4CCCC4)cn23)CC1,PXC50,"[1]; BOTTOM 0.0163, HILLSLOPE 3.098457383, MAX_EFFECT 65.01650165, TOP 63.35125002",4.68
same,PXC50,"[1]; BOTTOM 1.065846223, HILLSLOPE 1.103958369, MAX_EFFECT 61.67400881, TOP 100.0",4.54
same,PXC50,"[1]; BOTTOM 3.194533203, HILLSLOPE 3.014598033, MAX_EFFECT 67.98418972, TOP 64.53848237",4.96
same,PXC50,"[1]; BOTTOM 4.030962781, HILLSLOPE 1.885788534, MAX_EFFECT 71.11111111, TOP 74.41524471",4.79
same,PXC50,"[1]; BOTTOM 4.940042643, HILLSLOPE 1.835166553, MAX_EFFECT 81.72043011, TOP 100.0",4.36
same,PXC50,"[1]; BOTTOM 5.527382632, HILLSLOPE 1.355052942, MAX_EFFECT 67.14876033, TOP 100.0",4.56
same,PXC50,"[1]; BOTTOM 8.593441039, HILLSLOPE 3.55536171, MAX_EFFECT 67.39130435, TOP 63.3453536",4.8
same,Percent Effect,[2],-2.65%
same,Percent Effect,[3],14.3%
same,Percent Effect,[4],3.54%
same,Percent Effect,Trypanosoma cruzi,-0.563%
same,Percent Effect,[5],1.37%
same,Percent Effect,[6],12.4%
same,Percent Effect,Homo sapiens,8.76%
same,Percent Effect,[7],31.9%
same,Percent Effect,[8],15%
same,Percent Effect,[9],-4.27%
